Measurements published in PubChem BioAssay AID624255 (Broad Institute, 2012).
“And” between values parts separate entries of the source, which are not always exact repeats. Identical values can stand only once. Among all 77,000 compounds or so, about 4,600 (6%) were called active. Not shown: some 1% with an inconclusive outcome. Shown is part of a subset that was picked to be rich in actives. A number with no mark means an inactive call.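 How the source made its calls: active means mean inhibition above about 93%, with at least 55% of replicates each passing it (limit read from the data, passing the limit was not always enough); inconclusive means only one of those two conditions holds; inactive means neither condition holds.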

Assay: growth inhibition of T. cruzi in host fibroblasts – cell-based, beta-gal Tulahuen parasites, NIH3T3 host, luminescence, primary screen (AID 624255)
Details: T. cruzi beta-gal in NIH3T3, GalScreen luminescence, 90 h; at 8.34 µM; active compounds read high

Structure (SMILES)	inhibition
COCC(=O)N(C)C[C@H]1Oc2cc(C#CC3CCCC3)ccc2S(=O)(=O)N([C@H](C)CO)C[C@@H]1C	22.9%
CCCN1[C@H](C(=O)NCC)[C@@H](CO)[C@@H]2Cn3c(ccc(C4=CCCC4)c3=O)[C@@H]21	32%
Cc1ccc(S(=O)(=O)Nc2ccc3c(c2)C(=O)N([C@@H](C)CO)C[C@@H](C)[C@H](CN(C)C(=O)NC(C)C)OCCCC[C@H](C)O3)cc1	46%
C[C@@H]1CCCCO[C@H](CN(C)C(=O)NC2CCCCC2)[C@H](C)CN([C@@H](C)CO)C(=O)c2cc(NC(=O)Nc3ccc(F)cc3)ccc2O1	93.1%
COc1ccccc1S(=O)(=O)Nc1ccc2c(c1)C(=O)N(C)C[C@H](OC)[C@H](C)CN[C@H](C)CO2	9.95%
O=C(CN1CCOCC1)N1CCCCN2[C@H](CO)[C@H](c3ccc(-c4ccccc4)cc3)[C@@H]2C1	102% (active)
OC[C@H]1[C@H](c2ccc(-c3cccc(F)c3)cc2)[C@@H]2CN(Cc3cncnc3)CCCCN12	107% (active)
COCC(=O)Nc1ccc2c(c1)[C@@H]1C[C@@H](CC(=O)N3CCN(C)CC3)O[C@H](CO)[C@@H]1O2	-9.47%
COCC#Cc1ccc([C@@H]2[C@@H](CO)N3CCCCN(C(=O)NC4CCCC4)C[C@H]23)cc1	69.2%
C[C@H]1CN([C@@H](C)CO)C(=O)Cc2cc(NS(=O)(=O)c3ccccc3)ccc2O[C@@H]1CN(C)Cc1ccc(C(=O)Nc2ccccc2N)cc1	21.9%
CN1C(=O)c2cc(NC(=O)C3CC3)ccc2OC[C@@H]2O[C@@H](CC(=O)NCC3CCCCC3)CC[C@@H]21	-7.09%
O=C(c1cccnc1)N1CC[C@@H]2[C@@H](CO)Nc3ccc(-c4ccccc4)cc3[C@@H]21	77.8%
Cc1ccc(S(=O)(=O)N(C)C[C@@H]2Oc3c(NC(=O)c4nc5ccccc5s4)cccc3C(=O)N([C@H](C)CO)C[C@@H]2C)cc1	110% (active)
COCC(=O)N1CCCCN2[C@H](CO)[C@H](c3ccc(-c4ccc(OC)cc4)cc3)[C@H]2C1	46.5%
COc1ccc(CN(C)C[C@H]2Oc3ccc(NS(=O)(=O)c4ccc(Cl)cc4)cc3CC(=O)N([C@@H](C)CO)C[C@H]2C)cc1	96.7% (active)
O=C(NCC[C@@H]1CC[C@@H](NC(=O)c2ccccc2F)[C@H](CO)O1)c1ccc2c(c1)OCO2	20.7%
C[C@@H]1CN([C@@H](C)CO)C(=O)CCCn2cc(nn2)CO[C@@H]1CN(C)S(=O)(=O)c1cccc(F)c1	-8.28%
C/C=C/c1ccc([C@H]2[C@H]3CN(S(=O)(=O)c4ccccc4)CCCCN3[C@H]2CO)cc1	123% (active)
COc1ccc(NC(=O)N(C)C[C@@H]2Oc3c(NC(=O)NC4CCCCC4)cccc3C(=O)N([C@@H](C)CO)C[C@@H]2C)cc1	99.3% (active)
CCCNC(=O)N1[C@@H]2c3ccc(-c4ccccc4OC)c(=O)n3C[C@H]1[C@H](CO)[C@H]2C(=O)N(C)C	1.54%
CCC(=O)N1CC[C@@H]2[C@@H](CO)N(C)c3ccc(-c4cccc(OC)c4)cc3[C@@H]21	104% (active)

Structure (SMILES)	inhibition
C[C@@H]1CN([C@H](C)CO)C(=O)c2cc(NC(=O)Nc3ccc4c(c3)OCO4)ccc2O[C@H]1CN(C)Cc1ccc(-c2ccccc2)cc1	70.1%
CCCC(=O)Nc1ccc2c(c1)C(=O)N(C)C[C@@H](OC)[C@H](C)CN(C(C)=O)[C@H](C)CO2	-1.03%
CCC(=O)N1CCCCN2[C@H](CO)[C@@H](c3ccc(-c4cccnc4)cc3)[C@H]2C1	88.7%
CO[C@@H]1CN(C)C(=O)c2cc(NC(=O)NC(C)C)ccc2OC[C@@H](C)N(CC2CC2)C[C@@H]1C	-28.4%
O=S(=O)(NC[C@H]1[C@@H](c2ccccc2)[C@@H](CO)N1CC1CC1)c1ccccc1	10.3%
O=C(Cc1ccncc1)NCC[C@@H]1CC[C@H](NC(=O)Nc2ccc(Cl)cc2)[C@@H](CO)O1	37%
COc1ccc(S(=O)(=O)N2CCCCN3[C@H](C2)[C@H](c2ccc(C4=CCCC4)cc2)[C@@H]3CO)cc1	7.54%
CN1C(=O)c2cc(NC(=O)c3ccccc3)ccc2OC[C@@H]2O[C@@H](CC(=O)NC3CCCC3)CC[C@H]21	18.9%
Cc1ccc(S(=O)(=O)N(C)C[C@@H]2OCCCC[C@@H](C)Oc3ccc(NS(=O)(=O)c4ccccc4)cc3C(=O)N([C@H](C)CO)C[C@@H]2C)cc1	55%
C[C@@H]1CCCCO[C@@H](CN(C)CC2CC2)[C@@H](C)CN([C@H](C)CO)C(=O)c2cc(NC(=O)Nc3cccc4ccccc34)ccc2O1	86.5%
C[C@H]1CN([C@@H](C)CO)C(=O)c2cccc(NS(=O)(=O)c3cn(C)cn3)c2O[C@H]1CN(C)C(=O)Nc1ccc2c(c1)OCO2	-234%
Cn1cnc(S(=O)(=O)N2C[C@@H](O)COC[C@@H]3O[C@H](CC(=O)NCc4ccc(F)cc4)CC[C@H]32)c1	-30.6%
O=C(C[C@@H]1C[C@@H]2c3cc(NC(=O)CC4CC4)ccc3O[C@@H]2[C@@H](CO)O1)NCCN1CCCCC1	-43.9%
C[C@H]1CN([C@@H](C)CO)S(=O)(=O)c2ccc(-c3cccc(F)c3)cc2O[C@@H]1CN(C)C	-32.3% and -49.6%
CCCNC(=O)C[C@@H]1CC[C@@H]2[C@H](COc3ccc(NC(=O)c4cc(F)cc(F)c4)cc3C(=O)N2C)O1	-19.9%
CCC(=O)N(C)C[C@@H]1Oc2ncc(C#Cc3ccccc3)cc2C(=O)N([C@@H](C)CO)C[C@H]1C	87.1%
O=C(Nc1ccccc1)N[C@@H]1CC[C@H](CCNS(=O)(=O)c2ccccc2F)O[C@@H]1CO	-32.8%
O=C(C[C@H]1CC[C@@H]2[C@H](COC[C@H](O)CN2S(=O)(=O)c2ccc(F)cc2)O1)NCCN1CCCCC1	7.58%
CC(C)(C)[S@](=O)N1Cc2cc(C(=O)N3CCCCC3)nc(-c3cccc(-c4ccccc4F)c3)c2[C@@H]1CCO	23.3%
C[C@@H]1CN([C@H](C)CO)C(=O)c2cccc(NS(=O)(=O)c3cn(C)cn3)c2O[C@H]1CN(C)CC1CC1	27.4%
C/C=C/c1ccc([C@@H]2[C@@H](CN(C)C(C)=O)N(C(=O)C3CC3)[C@H]2CO)cc1	-20.4%

Structure (SMILES)	inhibition
C[C@@H]1CN([C@H](C)CO)C(=O)c2cc(NC(=O)Nc3ccc(F)cc3)ccc2O[C@@H](C)CCCCO[C@@H]1CN(C)CC1CCCCC1	115% (active)
COc1cccc(S(=O)(=O)N2C[C@@H](O)COC[C@H]3O[C@H](CC(=O)N4CCCCC4)CC[C@@H]32)c1	25.3%
C[C@H](O)C#Cc1ccc([C@H]2[C@H](CO)N3CCCCN(C(=O)c4ccc(F)cc4)C[C@@H]23)cc1	66.2%
C[C@@H]1CN([C@H](C)CO)C(=O)c2cc(NC(=O)Nc3ccccc3)ccc2O[C@@H](C)CCCCO[C@H]1CN(C)Cc1ccc(C(F)(F)F)cc1	73.3%
O=C(Nc1ccc(F)cc1)N1CCCCN2[C@H](CO)[C@H](c3ccc(-c4ccncc4)cc3)[C@@H]2C1	67.2%
O=C(CN1CCOCC1)N1CCCCN2[C@H](CO)[C@H](c3ccc(Br)cc3)[C@H]2C1	36%
OC[C@@H]1Nc2ccc(-c3ccc(F)cc3)cc2[C@@H]2[C@H]1CCN2Cc1ccc(F)cc1	22.6%
C[C@H]1CN([C@@H](C)CO)S(=O)(=O)c2ccc(C#Cc3ccncc3)cc2O[C@@H]1CN(C)C(=O)Nc1ccc2c(c1)OCO2	86.1%
O=C(Nc1cc(F)ccc1F)N1CCCCN2[C@H](CO)[C@@H](c3ccc(-c4cccnc4)cc3)[C@@H]2C1	69.1%
COc1cccc(-c2ccc3c(c2)[C@@H]2[C@@H](CCN2S(=O)(=O)C2=NC(C)C=N2)[C@@H](CO)N3C)c1 (stereo partly specified)	6.92%
C[C@@H]1CN([C@@H](C)CO)C(=O)CCCn2cc(nn2)CO[C@@H]1CN(C)S(=O)(=O)c1ccccc1F	112% (active)
COc1ccccc1NC(=O)N1CCCCN2[C@H](C1)[C@H](c1ccc(-c3ccccc3)cc1)[C@@H]2CO	119% (active)
O=C(C[C@H]1C=C[C@H](NC(=O)NC2CCCCC2)[C@H](CO)O1)NCc1ccccc1	-29.6%
C[C@@H]1CCCCO[C@H](CN(C)C(=O)c2ccccc2)[C@H](C)CN([C@H](C)CO)C(=O)c2cc(N(C)C)ccc2O1	91.3%
CCCC#Cc1ccc2c(c1)O[C@@H](CN(C)C(=O)CC)[C@@H](C)CN([C@H](C)CO)S2(=O)=O	67%
COC(=O)C[C@H]1C[C@@H]2c3cc(NC(=O)Nc4ccccc4)ccc3O[C@@H]2[C@@H](CO)O1	57.1%
C/C=C/c1ccc2c(c1)O[C@H](CN(C)Cc1ccccc1)[C@H](C)CN([C@@H](C)CO)S2(=O)=O	62.6%
COc1ccc(-c2ccc([C@@H]3[C@@H](CO)N4CCCCN(C(=O)NC(C)C)C[C@H]34)cc2)cc1	73.2%
Cc1cccc(S(=O)(=O)N2CC[C@@H]3[C@H]2c2cc(C#Cc4ccc(F)cc4)ccc2N[C@@H]3CO)c1	12.4%
